98 compounds from PubChem BioAssay AID1376 (SRMLSC, 2008) can be followed below.

Out of some 220,000 compounds screened, about 530 (0.24%) were called active. The sample as a whole holds a higher share of actives than the screen did. Measured potencies and affinities stand elsewhere. Values without a mark were called inactive. No stated cut-off is given here; in the data, active means inhibition above about 13%; inconclusive means no clear call, values can overlap the other calls; inactive means below that.

By inhibition is commonly meant the relative decrease from the control value, in per cent.

The assay deals with Bifunctional protein GlmU (Mycobacterium tuberculosis (strain ATCC 25618 / H37Rv)) (UniProt P9WMN3). In words: inhibition of mycobacterial GlmU enzyme – biochemical, glucosamine-1-phosphate acetyltransferase (AID 1376).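 Further: 0% = complete reaction with vehicle and 100% = reaction without substrate.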 The following applies: M. tuberculosis GlmU acetyltransferase enzyme assay; active compounds read high;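 tested at 30 µM in the primary screen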.
Bifunctional protein GlmU (Mycobacterium tuberculosis (strain ATCC 25618 / H37Rv)), sequence (P9WMN3 whole entry, looked up): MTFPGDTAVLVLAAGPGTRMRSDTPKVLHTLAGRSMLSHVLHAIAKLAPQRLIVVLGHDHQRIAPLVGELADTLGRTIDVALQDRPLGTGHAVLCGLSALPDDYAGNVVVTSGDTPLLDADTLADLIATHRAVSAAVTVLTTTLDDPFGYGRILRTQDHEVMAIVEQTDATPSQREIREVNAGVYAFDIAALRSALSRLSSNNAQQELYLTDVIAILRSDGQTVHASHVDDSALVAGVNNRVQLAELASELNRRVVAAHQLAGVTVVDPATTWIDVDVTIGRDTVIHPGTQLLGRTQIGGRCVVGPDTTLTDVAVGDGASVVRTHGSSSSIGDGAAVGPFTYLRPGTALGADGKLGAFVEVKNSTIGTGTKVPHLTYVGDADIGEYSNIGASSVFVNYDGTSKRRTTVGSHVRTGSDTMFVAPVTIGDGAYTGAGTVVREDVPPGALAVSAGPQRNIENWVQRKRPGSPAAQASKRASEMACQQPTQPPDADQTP
For the compound `O=C(Nc1cccc(C(F)(F)F)c1)c1ccco1`, the inhibition is -3.67%. As for `CN(CCC1CCOCC1)Cc1nc(Cc2ccccc2F)no1`, the inhibition was 3.72%.

Regarding `O=C(CN(C(=O)c1cc2c(s1)CCC2)C1CCCC1)NCc1cccs1`, the inhibition is 5.33%.

On to `CCSC1=N/C(=C\c2ccc(-c3ccccc3[N+](=O)[O-])o2)C(=O)S1`, for which the inhibition is 6.21%. `COc1ccc(/C=N/NC(=O)CN(CCc2ccccc2)S(=O)(=O)c2ccc(NC(C)=O)cc2)cc1OC`: the inhibition is 1.25%.

Regarding `O=[N+]([O-])c1cc(Cl)cc(/C=N/Nc2nc3ccccc3s2)c1O`, the inhibition was 0.98%. Turning to `Cc1cc(C)nc(NS(=O)(=O)c2ccc(NC(=O)CSc3nc(-c4ccccc4)c(C#N)c(=O)[nH]3)cc2)n1`, the inhibition was 13.9% (active). With `COc1ccc(/C=C2\SC(=S)N(C(Cc3ccccc3)C(=O)O)C2=O)cc1` (stereo not drawn), the inhibition was 1.51%. With `CC(C)(C)c1ccc(/C=N/Nc2cccc(C(=O)O)c2)cc1` the figure was -6.54%; with `Cc1onc(-c2ccccc2)c1C(=O)N1CCc2ccccc21`, -2.16%.

Consider `O=C(O)C(Cc1ccccc1)N1C(=O)/C(=C/C=C/c2ccco2)SC1=S` (stereo not drawn), for which the inhibition is 26.9% (active). `Nc1cc(C(=O)O)c(N)c2c1C(=O)c1ccccc1C2=O`: the inhibition was 12.9% (active). Take `Cn1c(SCC(=O)N/N=C/C=C/c2ccco2)nc2ccccc21`: the inhibition was 13% (active). As for `CCOc1ccccc1-c1c2cc(O)c(=O)cc-2oc2cc(O)c(O)cc12`, the inhibition is -3.1%. As for `Cc1nc2ccccc2c(=O)n1NC(=O)Cc1ccc([N+](=O)[O-])cc1`, the inhibition was -0.18%.

On to `O=C(NCc1ccco1)c1ccc2c(c1)C(=O)c1ccccc1-2`, for which the inhibition was -0.25%. The value for `OCCC1CN(Cc2cccn2-c2nccs2)CCN1C1CCCCC1` (stereo not drawn) was -4.98%; that for `COc1ccc(N2CCN(C(CNC(=O)C(=O)NCCCn3ccnc3)c3cccnc3)CC2)cc1` (stereo not drawn) was 4.95%.

For `CSc1cccc(NC(=O)C2CCCN2S(=O)(=O)c2ccc(Br)s2)c1` (stereo not drawn), the inhibition is 7.56%. For `CCOc1ccccc1CN1CCC(CO)(CCOc2ccccc2)CC1`, the inhibition is -6.84%. In the case of `CC(=O)NC(=O)NC1OC(=O)C(Cl)=C1Cl` (stereo not drawn), the inhibition was 2.53%. Take `Cc1ccccc1-n1c(C)cc(/C=C2/C(=N)N3C(c4ccccc4)=CSC3=NC2=O)c1C`: the inhibition was -1.94%. Turning to `COc1ccc(/C=N/N=C2/NC(=O)C(CC(=O)O)S2)cc1OS(=O)(=O)c1ccccc1` (stereo not drawn), the inhibition is 3.56%. As to `COCCCNC(=O)C1CCN(C(=O)c2cc3sccc3n2Cc2ccc(F)cc2)CC1`, the inhibition is 1.5%. On to `COc1ccc(-c2noc3c2-c2nc(-c4ccc(C)cc4)sc2CC3)cc1`, for which the inhibition was 6.62%.

With `Cn1cccc1/C=C1/C(=O)NC(=O)N(Cc2ccc(F)cc2)C1=O`, the inhibition was -4.26%. Consider `Cc1ccc(-n2c(C)cc(/C=C3/C(=N)N4C(c5ccccc5)=CSC4=NC3=O)c2C)cc1`, for which the inhibition is 7.47%.

Turning to `O=C1NC(=O)N(c2ccc3c(c2)OCO3)C(=O)/C1=C\c1ccc(-c2ccccc2C(=O)O)o1`, the inhibition is 9.19%. With `Clc1ccc(-c2nnc(-c3ccco3)nc2N2CCCCC2)cc1` the figure was -2.38%; with `CCCCOc1ccc(C2CCC(C(C)=O)C(C)C2)cc1` (stereo not drawn), 13.4% (active); with `CC(=O)NNC(=O)c1cc2sccc2s1`, 0.49%.

In the case of `COC(=O)c1ccccc1NC(=O)N1CCN(c2ccccc2)CC1`, the inhibition is -3.35%. Regarding `COCc1cc(C)nc(SCC(=O)Nc2cccc3cccnc23)c1C#N`, the inhibition is 15.1% (active). The value for `CC(=O)c1ccc2c(c1)C1C(Cl)C(Sc3ccccc3[N+](=O)[O-])CC1C(c1ccccc1)N2` (stereo not drawn) was 8.36%; that for `COc1ccc(NC2(C#N)CCCCC2)cc1` was -1.99%; that for `CC(C)OC(=O)c1cccc(C(=O)Nc2cccc(NC(=O)c3cccc(C(=O)OC(C)C)n3)n2)n1` was 2.69%. As to `Cc1cccc(NC(=O)C2CCCC2)c1`, the inhibition is 13.7% (active). The value for `CN1C(=O)NC(=O)/C(=C/c2ccc([N+](=O)[O-])s2)C1=O` was -1.9%; that for `CCC(C)(NC(=O)Cc1c[nH]c2ccccc12)C(=O)NC1CCCCC1` (stereo not drawn) was 0.49%; that for `O=C(CSCc1ccccc1F)NCc1ccc(F)cc1` was -1.92%. With `O=C(NCc1cccc(Cl)c1)c1ccc(S(=O)(=O)Nc2cccc(C(F)(F)F)c2)cc1`, the inhibition is 6.21%. As to `COc1ccc(NC(=O)c2cc3nc(-c4ccccc4)cc(-c4ccccc4)n3n2)c(OC)c1`, the inhibition is 20.8% (active). As to `CCNc1cc(Nc2c(C)n(C)n(-c3ccccc3)c2=O)c([N+](=O)[O-])c2nonc12`, the inhibition is 2.95%. With `COc1ccccc1N1CCN(CCN2C(=O)CC(=C3c4ccccc4-c4ccccc43)C2=O)CC1`, the inhibition was 4.68%.

As to `NC(=O)c1ccccc1NC(=O)Nc1ccc(F)c(Cl)c1`, the inhibition is -5.33%. For the compound `Cc1cc(C(=O)O)ccc1-c1ccc(/C=C2\NC(=O)N(Cc3ccc(F)cc3)C2=O)o1`, the inhibition was 13.9% (active).

As for `S=C=Nc1ccccn1`, the inhibition is -0.05%.

Regarding `CC12CCC(C(=O)NCc3ccccc3)(OC1=O)C2(C)C` (stereo not drawn), the inhibition is 1.44%. As to `O=C(NCCO)c1ccc2nc(-c3ccco3)c(-c3ccco3)nc2c1`, the inhibition is 5.04%. As for `CCn1c(-c2ccc(N(C)C)cc2)nc2ccccc21`, the inhibition is 13.3% (active). With `O=C(N/N=C/C1=Cc2ccccc2OC1)c1ccncc1` the figure was -1.23%. For the compound `O=C(O)C(Cc1ccccc1)N1C(=O)/C(=C/c2ccccc2)SC1=S` (stereo not drawn), the inhibition is 7.96%. Consider `Cc1cc(C(F)F)n2ncc(C(=O)NCc3ccccc3)c2n1`, for which the inhibition is 1.36%. In the case of `O=C(NC1CCCCC1)Oc1cc2oc(=O)sc2cc1Br`, the inhibition is -0.42%. `Cc1ccccc1C(=O)NNC(=S)NC(=O)c1cccnc1`: the inhibition is 4.43%.

As to `Cc1cc(/C=C2\SC(=S)NC2=O)c(C)[nH]1`, the inhibition was 13.5% (active).

As for `Nc1c(C(=O)N2CCCCC2)sc(=S)n1-c1ccccc1`, the inhibition was -0.25%.

For the compound `CC1=NN(c2ccccc2)C(=O)/C1=C/c1c(O)n(-c2ccc(F)cc2)[nH]c1=O`, the inhibition is 7.97%. For the compound `COC(C[C@@H]1O[C@@H]1C(=O)[C@H](C)OCc1ccccc1)OC`, the inhibition is -0.47%. The value for `Cc1ccc(C(=O)Nc2ccc(C(=O)O)cc2)cc1S(=O)(=O)NCc1ccccc1` was -0.6%; that for `CCO/C(C)=C1/SC(=S)NC1=O` was -6.59%; that for `CSc1ccccc1NC(=O)Nc1cccc(Cl)c1` was 1%.

With `O=C(NC12CC3CC(CC(C3)C1)C2)c1cccnc1`, the inhibition is 2.68%. As to `CC(C)(C)NCC(O)COc1ccc(Br)cc1` (stereo not drawn), the inhibition was -5.25%. The value for `CCOc1ccc(NC(=S)N2CCc3cc(OC)c(OC)cc3C2COc2ccc3c(C)cc(=O)oc3c2)cc1` (stereo not drawn) was 1.27%. On to `C=CCN1C(=NC(=O)CCC(=O)O)SC2CS(=O)(=O)CC21` (stereo not drawn), for which the inhibition is 0.93%.

Regarding `Nc1ccc(Cc2ccc(N)c(O)c2)cc1O`, the inhibition was 13.4% (active).

Take `CSCC[C@H](NC(=O)OC(C)(C)C)C(=O)N/N=C/c1ccc2nccnc2c1`: the inhibition was -6.4%. With `C/C(=N\NC(=O)c1ccccc1)c1ccccc1Br` the figure was 3.08%; with `O=C(CSc1ccccc1C(=O)O)NCC1CCCCC1`, -4.3%. Turning to `CCOC(=O)c1sc(Nc2ccccc2Cl)nc1C`, the inhibition is 1.72%. Take `CCOC(=O)C1(Cc2ccc(Cl)cc2)CCN(C(=O)C2CCCO2)CC1` (stereo not drawn): the inhibition is 1.7%. For the compound `COc1nc(N(CC(N)=O)S(=O)(=O)c2ccccc2)nc(C)c1Cl`, the inhibition is 4.56%. Consider `O=c1[nH]c(CSc2ncc(C(F)(F)F)cc2Cl)nc2cc(C(F)(F)F)ccc12`, for which the inhibition is -1.09%. In the case of `Oc1ccc(NCc2ccccc2OCc2ccccc2)cc1`, the inhibition was 1.63%. Consider `FC(F)(F)c1ccccc1NC(=S)N/N=C1\CC2CC=CC12` (stereo not drawn), for which the inhibition was -4.32%.

On to `Fc1ccc(OCc2nc3ccccc3s2)cc1`, for which the inhibition was 0.65%. Regarding `NS(=O)(=O)c1ccc(NC(=O)CSc2nnc(COc3ccccc3Cl)n2C2CC2)cc1`, the inhibition was 13.3% (active). For `Cc1ccc(N2C(=O)C(Cc3ccc(O)cc3)NC2=S)cc1C` (stereo not drawn), the inhibition is -4.47%.

As to `COc1ccc(NS(=O)(=O)c2cccc(C(=O)NNC(=O)NCCCl)c2)cc1`, the inhibition was -0.61%. The value for `Cc1ccc([N+](=O)[O-])cc1S(=O)(=O)Nc1ccccn1` was 12.5%; that for `COc1ccccc1CNC(=O)CS(=O)Cc1nc(-c2ccccc2C)oc1C` (stereo not drawn) was -3.21%. For the compound `CCC(=O)OCCNc1cc(Sc2nccn2C)c2nonc2c1[N+](=O)[O-]`, the inhibition was 12.7%.

Take `O=c1[nH]nc(SCc2nnc(-c3cccc(Cl)c3)o2)n1C1CCCCC1`: the inhibition is 1.07%. Regarding `Cc1ccc(NS(=O)(=O)c2ccc(C3CCCCC3)cc2)cc1`, the inhibition was -5.89%. As for `Cc1ccc(C(=O)C(OC(=O)CCC(=O)Nc2cccc(C)c2)c2ccccc2)cc1` (stereo not drawn), the inhibition is 14.9% (active).

As to `COc1ccc(C2CC(c3ccc(OC)cc3)n3nc(N)nc3N2)cc1` (stereo not drawn), the inhibition was 1.16%. With `COc1cccc(N2[C@@H](CC(=O)O)c3cc(C(F)(F)F)ccc3S2(=O)=O)c1`, the inhibition was 7.93%. Regarding `Cc1c(Br)c(=O)oc2c(C)c(O)ccc12`, the inhibition is -1.97%. As to `Cc1ccc(/C=C2\SC(=S)N(C(Cc3ccccc3)C(=O)O)C2=O)cc1` (stereo not drawn), the inhibition was 5.14%. The value for `CCCCNC(=O)Oc1cc(CCl)on1` was -3.53%. In the case of `NS(=O)(=O)c1ccc(CNC(=O)NC2(c3ccccc3)CC2)cc1`, the inhibition was -5.17%.

Consider `C=CCN1C(=O)/C(=C/c2ccc(OC(C)=O)c(OCC)c2[N+](=O)[O-])SC1=S`, for which the inhibition is -0.95%. As for `COc1ccccc1C(=O)O/N=C(\N)c1ccccn1`, the inhibition is 6.05%.

Regarding `COc1cc(/C=C2\CC/C(=C\c3cc(OC)c(O)c(OC)c3)C2=O)cc(OC)c1O`, the inhibition was 14.3% (active).

With `Cc1ccc(C)c(C2=CSC3=NS(=O)(=O)CCN23)c1`, the inhibition was 14.7% (active). With `CC(C)Oc1ccc(C2NC(=O)NC2=O)cc1` (stereo not drawn), the inhibition was 14.6% (active). For `COc1ccc(OCCCC(=O)Nc2cc([N+](=O)[O-])ccc2C)cc1`, the inhibition was 0.05%.
